# From PubChem
# In the library only some 3.1% were active in any assay of this set; here they are far more common.
# LEDGF integ inh = blocks HIV-1 LEDGF/p75-dependent DNA integration | TR-FRET IN-LEDGF/p75 DNA integration, Eu/Cy5 | 370,000 tested, 0.64% active | inhibition, % at 3.7 µM;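 active = inhibition above the screen-wide mean plus 3 SD, cut at about 13% in these data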;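 note: signal is the Cy5 over europium emission ratio at 671 and 618 nm; 0% = plate median of compound wells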
# KLK7 zymogen act = activators of human kallikrein-7 zymogen; P49862; purified proKLK7, EDANS-DABCYL substrate fluorescence; 100% is mature enzyme control, 0% vehicle; activation, % at 7 µM; 370,000 tested, 0.9% active; AID 652039;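 active = activation above the mean of all tested compounds plus 3 SD, computed per campaign excluding outliers beyond control limits, cut at about 13% in these data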
# UHRF1 MBD2 ctr = blocks human UHRF1 binding to methylated DNA; AID 687016; UHRF1 binding to methylated oligo, TR-FRET; 370,000 tested, 0.75% active; Q96T88; inhibition, % at 4.4 µM; in the data active = inhibition above about 21%;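 note: UHRF1 SRA domain binding a hemimethylated CpG hairpin DNA probe; 0% = median of test compound wells and 100% = reference inhibitor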
# MBD2 inh = inhibitors of human MBD2 binding to methylated oligonucleotide | inhibition, % at 4.4 µM | TR-FRET | 370,000 tested, 0.31% active | Q9UBB5 | AID 686964; in the data active = inhibition above about 13%
# Target sequence (Q9UBB5 whole entry, looked up): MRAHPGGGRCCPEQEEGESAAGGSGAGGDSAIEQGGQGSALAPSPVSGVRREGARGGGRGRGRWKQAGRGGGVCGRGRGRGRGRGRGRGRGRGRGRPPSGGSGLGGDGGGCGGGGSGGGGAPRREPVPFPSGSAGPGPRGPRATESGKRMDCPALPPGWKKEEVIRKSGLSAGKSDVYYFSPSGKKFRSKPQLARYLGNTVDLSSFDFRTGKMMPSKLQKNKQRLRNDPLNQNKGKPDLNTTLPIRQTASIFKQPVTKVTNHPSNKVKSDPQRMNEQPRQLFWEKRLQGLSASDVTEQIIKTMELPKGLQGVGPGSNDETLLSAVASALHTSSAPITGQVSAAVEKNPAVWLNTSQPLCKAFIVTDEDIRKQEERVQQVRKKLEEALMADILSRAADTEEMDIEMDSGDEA
# Rin1 Abl inh = inhibitors of human Rin1-Abl protein interaction. P00519+Q13671. TR-FRET Rin1/Abl binding, biochemical. inhibition, % at 7.35 µM. 360,000 tested, 0.4% active; in the data active = inhibition above about 5%, passing the limit was not always enough
# Neddyl block = blocks human cullin neddylation; P61081+Q13564; TR-FRET cullin neddylation, biochemical; calls only at 25 µM; 360,000 tested, 0.58% active; in the data active = inhibition above about 36%
# KLK7 act conf = proKLK7 activation, confirmation. shares compounds with KLK7 zymogen act. purified proKLK7, EDANS-DABCYL substrate fluorescence; scaled: vehicle 0, mature enzyme 100. activation, % at 7 µM. 3,200 tested, 68% active;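 active = activation, as change over the incubation, above the mean of all tested compounds plus 3 SD, cut at about 13% in these data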
# EDANS interfere = fluorescence interference counter-screen for KLK7 activators | shares compounds with KLK7 zymogen act | EDANS-DABCYL substrate fluorescence interference, no enzyme, 4 h; solvent 0%, active enzyme control 100% | activation, % at 7 µM | 3,200 tested, 80% active;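 active = activation above the all-compound mean plus 3 SD, ignoring values outside control-based bounds, cut at about 4.8% in these data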;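 note: value is the 4 h activation minus the activation read at time zero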
# EDANS interf = EDANS fluorescence interference in dose response, no enzyme | 250 tested, 20% active | EDANS-DABCYL peptide fluorescence interference | shares compounds with KLK7 zymogen act | EC50, µM;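 active = compounds that raise the fluorescence signal in this interference counterscreen, with EC50 at or below 10 µM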;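 note: intact quenched peptide substrate alone read at 355 nm excitation and 520 nm emission; signal is fluorescence gain from T0 to T4 after four hours at room temperature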
# An asterisk follows results filed as active; i = inactive; / = no result shown; + = active, no number.
SMILES,LEDGF integ inh,KLK7 zymogen act,UHRF1 MBD2 ctr,MBD2 inh,Rin1 Abl inh,Neddyl block,KLK7 act conf,EDANS interfere,others
CC1(C(=O)NS(=O)(=O)c2ccc(Cl)cc2)CCN1C(=O)c1ccc(C2CCCCC2)cc1 (configuration not stated),5,1,0,4,-2,i,/,/,
Cc1ccc(-c2cn3cccnc3n2)cc1NC(=O)c1ccc(Br)o1,3,22*,1,7,1,/,17*,4.9*,EDANS interf=>69
COC(=O)C1CN(Cc2cn(Cc3ccc(C)cc3)nn2)CCS(=O)(=O)N1Cc1ccccc1 (configuration not stated),4,0,11,5,/,/,/,/,
Cc1ccc(C2(C)NC(=O)N(CC(=O)N(C)CC(=O)Nc3cccc4ccccc34)C2=O)cc1 (configuration not stated),2,1,-2,-3,2,i,/,/,
COc1ccc(NC(=O)C[C@H]2C(=O)N(C3CCCCC3)C[C@@H]2c2ccccc2)cc1,-3,0,-1,2,-2,i,/,/,
CC(Sc1nccn1C)C(=O)NC1(C#N)CCCCC1 (configuration not stated),4,0,0,0,4,i,/,/,
CC(=O)c1ccc(N=Nc2ccc(C)cc2)cc1,1,-1,-2,1,-1,i,/,/,
CN(C)S(=O)(=O)c1cccc(NC(=O)CN2C(=O)NC3(CCc4ccccc4C3)C2=O)c1 (configuration not stated),0,0,0,-4,-1,i,/,/,
O=S(=O)(c1ccc2nc(N3CCN(c4ccccc4F)CC3)ccc2c1)N1CCCCC1,2,-1,18,7,-4,i,/,/,
Cc1nc2nc(-c3ccc(Cl)cc3)cn2nc1C,1,53*,1,0,4,i,75*,79*,
COc1ccc(OC)c(/C=N\NC(=O)c2ccc(=O)n(C)c2)c1,1,16*,-4,-2,-2,i,12,10*,
c1ccc(CNc2c3ccccc3nc3ccccc23)cc1,-5,3,8,6,-5,i,/,/,
CN1CCN(C(=O)c2cc3c(=O)n4ccccc4nc3s2)CC1,1,48*,-5,-3,-2,/,70*,71*,
O=C1c2ccccc2NC(c2ccccc2F)N1NS(=O)(=O)c1ccccc1 (configuration not stated),-5,19*,-1,2,0,/,6,6.8*,
Cc1ccc(S(=O)(=O)NN2C(=O)c3ccccc3NC2c2ccccn2)cc1 (configuration not stated),7,20*,-4,-6,0,/,6,4.4*,
O=C(OCc1cc(=O)oc2cc(O)ccc12)c1cc(S(=O)(=O)N2CCOCC2)ccc1F,-1,644*,-2,1,-2,i,677*,654*,
COc1ccccc1C(=O)COC(=O)c1cnc(C)cn1,0,-1,2,-2,2,i,/,/,
CN1CCSc2ccc(C(=O)NCc3ccccc3F)cc21,4,29*,0,-1,-6,i,31*,13*,EDANS interf=>70
O=C(O)c1cc(N=Cc2c(O)c3ccccc3oc2=O)ccc1O,-2,150*,10,-8,3,+,398*,355*,
COc1cc2c(cc1OC)C(c1cc(OC)c(OC)c(OC)c1)C1(O)C(=O)OCC1(O)C2 (configuration not stated),0,57*,21,7,3,i,0,1,
COc1cc2c(C#N)c(N3CCN(C)CC3)nc(N)c2c(N)n1,1,65*,-3,2,-1,/,48*,61*,
O=C(N=c1ccn(-c2nc3ccccc3nc2NS(=O)(=O)c2ccccc2)cc1)c1ccccc1Cl,0,2,2,-3,-5,i,/,/,
CC(C)OCCCn1c(NN)nc2ccccc2c1=O,-3,1,-2,0,0,i,/,/,
COc1cccc(N2CCN(C(=O)c3ccc(CS(=O)c4ccccc4C)o3)CC2)c1 (configuration not stated),2,0,1,2,5,i,/,/,
